# For some assays here: Measured potencies and affinities stand elsewhere.
# Columns and labels:
# Set-up in all cases: scale not given: direction of the effect not stated beside the values
# [1] = molecular target: Protein translocase subunit SecA (Escherichia coli (strain K12)) (UniProt P10408); test: Assay to Identify E. coli SecA ATPase Inhibitors; assay type: functional; conditions: 30 µM
# [2] = molecular target: T1, Ubiquitin-activating enzyme e1, putative (Leishmania donovani (strain BPK282A1)) (UniProt E9BSI1); test: Leishmania donovani Ubiquitin Activating Enzyme (LdE1); assay type: functional; conditions: 30 µM
# T1 sequence (whole entry): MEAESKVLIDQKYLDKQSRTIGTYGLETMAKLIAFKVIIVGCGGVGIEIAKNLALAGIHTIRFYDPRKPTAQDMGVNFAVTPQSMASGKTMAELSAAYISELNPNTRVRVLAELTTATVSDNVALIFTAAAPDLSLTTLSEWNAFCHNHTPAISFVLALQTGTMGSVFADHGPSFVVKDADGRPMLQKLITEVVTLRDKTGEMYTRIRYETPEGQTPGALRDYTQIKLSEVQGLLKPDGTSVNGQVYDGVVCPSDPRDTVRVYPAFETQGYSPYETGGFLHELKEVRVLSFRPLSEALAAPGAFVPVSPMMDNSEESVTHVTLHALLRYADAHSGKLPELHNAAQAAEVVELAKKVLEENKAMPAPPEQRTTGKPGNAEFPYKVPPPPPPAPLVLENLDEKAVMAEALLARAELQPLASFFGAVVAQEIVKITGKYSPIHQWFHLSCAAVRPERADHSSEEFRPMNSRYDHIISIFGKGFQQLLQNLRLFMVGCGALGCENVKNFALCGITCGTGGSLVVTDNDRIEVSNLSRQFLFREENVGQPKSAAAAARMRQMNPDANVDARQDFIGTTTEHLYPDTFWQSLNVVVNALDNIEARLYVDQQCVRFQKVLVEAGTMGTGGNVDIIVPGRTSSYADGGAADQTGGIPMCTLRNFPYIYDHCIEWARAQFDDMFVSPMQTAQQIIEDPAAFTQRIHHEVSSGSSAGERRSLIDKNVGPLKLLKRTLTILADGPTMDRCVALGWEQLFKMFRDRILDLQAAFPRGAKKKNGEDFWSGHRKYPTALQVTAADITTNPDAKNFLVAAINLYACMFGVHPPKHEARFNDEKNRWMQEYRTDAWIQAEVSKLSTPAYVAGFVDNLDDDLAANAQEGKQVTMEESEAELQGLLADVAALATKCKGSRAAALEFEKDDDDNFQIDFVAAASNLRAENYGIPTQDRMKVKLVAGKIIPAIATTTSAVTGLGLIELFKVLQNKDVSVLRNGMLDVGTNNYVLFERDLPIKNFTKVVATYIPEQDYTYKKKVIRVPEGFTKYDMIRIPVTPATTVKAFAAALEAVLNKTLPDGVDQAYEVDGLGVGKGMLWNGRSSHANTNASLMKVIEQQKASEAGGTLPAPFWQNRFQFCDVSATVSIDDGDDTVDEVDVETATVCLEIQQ
# [3] = molecular target: AMP-activated protein kinase, AMPK (Homo sapiens) (UniProt P54646+O43741+P54619+Q9UGJ0+Q9Y478+Q13131+Q9UGI9); test: AMP-dependent Kinase enzyme assay. An in vitro enzyme assay that detects ADP turnover that is directly proportional to AMPK activity. This uses naive AMPK that is activated during the assay with MK-8722; assay type: functional; conditions: 30 µM
# [4] = molecular target: Sialic acid-binding Ig-like lectin 9 (Homo sapiens) (UniProt Q9Y336); test: Hs-Siglec9 ALPHAscreen SOP 20170721; conditions: 10 µM
# Trypanosoma cruzi = test: Trypanosoma cruzi phosphomannomutase and mannose-1-phosphate guanylyltransferase assay; assay type: functional; conditions: 10 µM
# [5] = molecular target: T2, Arginase-2, mitochondrial (Homo sapiens) (UniProt P78540); test: in vitro enzyme assay to detect the production of urea directly proportional to the activity of Arginase II; assay type: functional; conditions: 33.3 µM; also: in the data most compounds retested in dose-response had high values
# T2 sequence (whole entry): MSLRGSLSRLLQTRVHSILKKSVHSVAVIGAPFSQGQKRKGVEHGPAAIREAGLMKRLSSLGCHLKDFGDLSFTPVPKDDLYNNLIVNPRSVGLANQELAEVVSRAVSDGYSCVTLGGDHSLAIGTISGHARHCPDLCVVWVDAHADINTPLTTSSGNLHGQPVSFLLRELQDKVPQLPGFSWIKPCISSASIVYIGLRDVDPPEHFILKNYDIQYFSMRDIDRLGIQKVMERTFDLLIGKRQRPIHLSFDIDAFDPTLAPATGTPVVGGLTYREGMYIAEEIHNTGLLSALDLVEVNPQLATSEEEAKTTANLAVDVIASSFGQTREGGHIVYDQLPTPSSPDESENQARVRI
# [6] = molecular target: T3, Proteasome subunit beta (Trypanosoma cruzi) (UniProt O96673); test: Trypanosoma cruzi proteasome chymotrypsin-like activity (TcProtChymo) assay.; also: in the data most compounds retested in dose-response had high values; assay type: functional; conditions: 9.37 µM
# T3 sequence (whole entry): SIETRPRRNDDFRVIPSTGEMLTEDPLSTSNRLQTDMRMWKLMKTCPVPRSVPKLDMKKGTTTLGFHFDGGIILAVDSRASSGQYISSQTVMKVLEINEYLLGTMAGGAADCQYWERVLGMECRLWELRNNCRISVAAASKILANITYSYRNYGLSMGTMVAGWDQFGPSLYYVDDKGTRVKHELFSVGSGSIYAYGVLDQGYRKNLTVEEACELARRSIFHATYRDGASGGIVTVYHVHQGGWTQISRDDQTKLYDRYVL
# Homo sapiens = organism: Homo sapiens; test: To identify inhibition of the IFN signalling (Jak-Stat) pathway via expression of an eGFP reporter gene under the control of an IFN-stimulated response element (ISRE) containing MxA promoter.; assay type: functional; conditions: 30 µM
# [7] = molecular target: T4, Tyrosyl-tRNA synthetase, putative (Trypanosoma cruzi (strain CL Brener)) (UniProt Q4DSP6); test: Trypanosoma cruzi tyrosyl tRNA synthetase (TcYRS) _High Tyrosine SOP; assay type: functional; conditions: 30 µM; also: in the data most compounds retested in dose-response had high values
# T4 sequence (whole entry): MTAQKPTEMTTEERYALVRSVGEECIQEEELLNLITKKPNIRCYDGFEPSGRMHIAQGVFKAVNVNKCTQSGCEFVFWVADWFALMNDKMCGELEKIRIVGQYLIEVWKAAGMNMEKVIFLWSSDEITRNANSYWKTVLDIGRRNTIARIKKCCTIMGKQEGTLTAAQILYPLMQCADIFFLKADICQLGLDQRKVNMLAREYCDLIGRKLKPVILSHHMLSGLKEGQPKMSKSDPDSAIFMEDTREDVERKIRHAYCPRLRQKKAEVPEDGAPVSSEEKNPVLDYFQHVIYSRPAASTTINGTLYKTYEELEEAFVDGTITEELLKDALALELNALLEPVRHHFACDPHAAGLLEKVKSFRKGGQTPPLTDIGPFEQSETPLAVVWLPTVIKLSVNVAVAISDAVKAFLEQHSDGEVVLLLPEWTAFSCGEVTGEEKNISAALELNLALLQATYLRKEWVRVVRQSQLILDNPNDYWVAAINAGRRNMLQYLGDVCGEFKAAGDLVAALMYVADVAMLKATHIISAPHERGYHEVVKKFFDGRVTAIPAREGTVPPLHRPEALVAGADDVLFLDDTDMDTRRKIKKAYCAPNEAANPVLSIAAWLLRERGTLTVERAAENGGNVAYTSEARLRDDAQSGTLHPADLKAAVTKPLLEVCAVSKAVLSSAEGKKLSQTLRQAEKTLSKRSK
# [8] = molecular target: T4, Tyrosyl-tRNA synthetase, putative (Trypanosoma cruzi (strain CL Brener)); test: Trypanosoma cruzi tyrosyl tRNA synthetase (TcYRS) SOP; assay type: functional; conditions: 30 µM
# [9] = molecular target: Chromo domain-containing protein 1 (Saccharomyces cerevisiae (strain ATCC 204508 / S288c) (Baker's yeast)) (UniProt P32657); test: ScCHD-1 Enzyme Inhibition Assay; assay type: functional; conditions: 30 µM; also: in the data most compounds retested in dose-response had high values
# Chromo domain-containing protein 1 (Saccharomyces cerevisiae (strain ATCC 204508 / S288c) (Baker's yeast)), sequence (P32657 whole entry, the tested form may be a part): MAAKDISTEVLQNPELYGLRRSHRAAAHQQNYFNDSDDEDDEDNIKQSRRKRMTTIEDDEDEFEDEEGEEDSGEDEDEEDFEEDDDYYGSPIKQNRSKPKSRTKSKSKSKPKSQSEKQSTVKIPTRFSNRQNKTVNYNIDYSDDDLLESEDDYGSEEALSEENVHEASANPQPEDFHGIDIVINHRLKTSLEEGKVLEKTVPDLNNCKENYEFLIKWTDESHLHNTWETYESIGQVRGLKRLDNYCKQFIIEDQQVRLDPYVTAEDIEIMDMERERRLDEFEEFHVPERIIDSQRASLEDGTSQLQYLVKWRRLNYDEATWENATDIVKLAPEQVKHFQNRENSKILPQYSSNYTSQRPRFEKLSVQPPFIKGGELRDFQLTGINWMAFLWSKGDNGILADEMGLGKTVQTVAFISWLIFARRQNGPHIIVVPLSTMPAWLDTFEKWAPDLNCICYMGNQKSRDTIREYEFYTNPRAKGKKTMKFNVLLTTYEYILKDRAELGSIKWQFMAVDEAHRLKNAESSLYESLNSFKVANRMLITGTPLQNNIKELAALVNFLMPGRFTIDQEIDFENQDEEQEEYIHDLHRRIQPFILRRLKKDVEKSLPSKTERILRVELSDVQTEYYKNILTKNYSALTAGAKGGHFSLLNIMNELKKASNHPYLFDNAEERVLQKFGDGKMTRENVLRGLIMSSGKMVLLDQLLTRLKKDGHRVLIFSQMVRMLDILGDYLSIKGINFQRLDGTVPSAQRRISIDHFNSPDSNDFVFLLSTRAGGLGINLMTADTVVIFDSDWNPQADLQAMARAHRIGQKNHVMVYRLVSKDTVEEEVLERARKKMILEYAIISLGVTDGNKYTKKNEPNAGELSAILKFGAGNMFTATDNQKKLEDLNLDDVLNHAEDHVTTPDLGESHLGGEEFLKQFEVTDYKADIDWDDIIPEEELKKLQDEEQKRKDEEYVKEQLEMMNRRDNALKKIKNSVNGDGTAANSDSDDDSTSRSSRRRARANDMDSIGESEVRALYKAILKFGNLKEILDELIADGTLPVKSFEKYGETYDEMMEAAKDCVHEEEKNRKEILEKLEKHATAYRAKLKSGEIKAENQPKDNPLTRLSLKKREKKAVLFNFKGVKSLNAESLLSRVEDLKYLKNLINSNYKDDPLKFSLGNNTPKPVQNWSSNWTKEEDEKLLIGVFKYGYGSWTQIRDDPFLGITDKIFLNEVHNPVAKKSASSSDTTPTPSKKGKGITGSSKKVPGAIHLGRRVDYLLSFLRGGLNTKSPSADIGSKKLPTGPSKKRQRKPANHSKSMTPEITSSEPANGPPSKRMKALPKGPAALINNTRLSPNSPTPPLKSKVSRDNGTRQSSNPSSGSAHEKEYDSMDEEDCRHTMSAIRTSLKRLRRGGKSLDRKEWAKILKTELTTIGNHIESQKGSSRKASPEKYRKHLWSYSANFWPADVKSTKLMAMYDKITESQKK
# Sialic acid-binding Ig-like lectin 9 (Homo sapiens), sequence (Q9Y336 whole entry): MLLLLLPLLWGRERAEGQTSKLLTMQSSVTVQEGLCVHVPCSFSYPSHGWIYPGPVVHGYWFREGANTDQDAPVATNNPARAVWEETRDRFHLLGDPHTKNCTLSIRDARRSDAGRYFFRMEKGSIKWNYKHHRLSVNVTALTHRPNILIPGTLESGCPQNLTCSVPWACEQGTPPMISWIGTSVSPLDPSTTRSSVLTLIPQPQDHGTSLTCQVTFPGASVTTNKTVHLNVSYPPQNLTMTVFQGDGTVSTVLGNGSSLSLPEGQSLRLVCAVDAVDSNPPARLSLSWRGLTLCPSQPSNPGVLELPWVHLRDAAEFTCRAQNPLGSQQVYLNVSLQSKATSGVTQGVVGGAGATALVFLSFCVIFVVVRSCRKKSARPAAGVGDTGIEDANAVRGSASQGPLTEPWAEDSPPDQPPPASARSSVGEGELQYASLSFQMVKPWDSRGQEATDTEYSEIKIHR
# Protein translocase subunit SecA (Escherichia coli (strain K12)), sequence (P10408 whole entry): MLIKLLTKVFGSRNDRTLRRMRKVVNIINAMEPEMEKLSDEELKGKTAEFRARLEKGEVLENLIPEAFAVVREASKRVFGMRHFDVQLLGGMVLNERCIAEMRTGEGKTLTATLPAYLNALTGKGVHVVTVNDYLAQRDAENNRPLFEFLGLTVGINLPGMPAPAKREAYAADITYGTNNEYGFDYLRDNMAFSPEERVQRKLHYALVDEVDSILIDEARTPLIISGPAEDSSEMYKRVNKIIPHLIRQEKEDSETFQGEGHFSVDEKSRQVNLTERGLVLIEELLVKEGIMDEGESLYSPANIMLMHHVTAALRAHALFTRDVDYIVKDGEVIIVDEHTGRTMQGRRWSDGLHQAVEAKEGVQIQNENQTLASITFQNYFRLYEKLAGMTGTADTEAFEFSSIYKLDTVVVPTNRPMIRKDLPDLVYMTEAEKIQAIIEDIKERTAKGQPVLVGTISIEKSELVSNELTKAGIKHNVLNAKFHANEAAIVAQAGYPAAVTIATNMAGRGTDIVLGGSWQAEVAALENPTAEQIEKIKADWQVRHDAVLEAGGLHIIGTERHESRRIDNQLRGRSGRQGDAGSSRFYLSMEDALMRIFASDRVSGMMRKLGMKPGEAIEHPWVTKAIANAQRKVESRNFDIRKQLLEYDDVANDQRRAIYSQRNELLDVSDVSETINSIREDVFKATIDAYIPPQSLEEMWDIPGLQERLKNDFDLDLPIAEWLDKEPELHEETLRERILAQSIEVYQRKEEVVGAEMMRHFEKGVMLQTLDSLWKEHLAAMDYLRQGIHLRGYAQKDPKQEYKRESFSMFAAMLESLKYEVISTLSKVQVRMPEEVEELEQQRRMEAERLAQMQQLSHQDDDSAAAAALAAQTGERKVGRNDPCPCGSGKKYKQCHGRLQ
SMILES,Percent Effect [1] [%],Percent Effect [2] [%],Percent Effect [3] [%],Percent Effect [4] [%],Percent Effect (Trypanosoma cruzi) [%],Percent Effect [5] [%],Percent Effect [6] [%],Percent Effect (Homo sapiens) [%],Percent Effect [7] [%],Percent Effect [8] [%],Percent Effect [9] [%]
COc1ccccc1OCC(=O)NS(=O)(=O)c1ccccc1F,-3.52,13.5,-3.34,25.9,4.44,-0.952,11.9,6.7,2.65,9.76,-10.8
O=C(NC1CCS(=O)(=O)C1)c1sccc1-c1ccc(F)cc1 (stereo unspecified),-6.43,5.41,2.1,-6.95,-4.4,-0.248,8.15,-15.8,0,6.17,11.7
Cn1cnc2c1CCN(Cc1nc(Cc3ccccc3)no1)C2,-2.4,-7.89,-7.72,-0.869,3.27,4.68,-0.931,1.02,11.3,6.17,3.08
CN(Cc1ccco1)Cc1ccccc1CNC(=O)c1ccncc1,-4.48,5.41,13.1,4.84,0.386,0,12.8,-3.63,2.65,4.88,-2.3
O=C(C1=CCCC1)N1CCO[C@H]2[C@@H](Oc3ccccn3)CC[C@@H]21,-2.61,13.3,4.5,0.0747,0.787,3.96,9.96,9.01,7.45,16.7,-3.61
CN(C(=O)Cn1nc(-c2cccs2)ccc1=O)C1CCS(=O)(=O)C1 (stereo unspecified),-7.27,0,-37.7,-0.941,-7.3,1.18,14.9,19.4,-5.32,-10.4,-7.9
Cc1nc(CN2C(=O)C[C@H]3[C@H]2CCN3C2CCOCC2)cs1,-2.26,11,-0.758,4.06,0.595,-2,8.3,-4.37,3.12,11.1,-3.21
Cc1cnn(CCC(=O)N2CCCC(c3cc(C(N)=O)[nH]n3)C2)c1 (stereo unspecified),-1.91,5.41,-10.4,10.5,1.79,-2.4,-0.901,4.5,1.48,11.1,-7.36
Cc1nc(C2CCCN(C(=O)CCCn3cccn3)C2)no1 (stereo unspecified),-4.66,23.4,-2.84,4.64,4.49,-0.356,5.57,11,6.8,24.4,-8.73
CCCN(CC(=O)NC)C(=O)c1ccc(-c2ccsc2)nc1C,-1.19,6.94,-2.8,10.6,4.76,36.2,17.9,12.1,7.37,17.9,91
Cc1cc(C)n(CC2CN(CCOc3cccc(C#N)c3)CCO2)n1 (stereo unspecified),-6.03,13.2,-3.15,-7.82,-1.21,-0.719,1.44,6.94,7.39,-6.17,-0.144
CC(C)N1CCC(Cc2cc(-c3cccc(C(=O)O)c3)ncn2)C1 (stereo unspecified),1.6,-9.46,7.52,4.36,-1.78,-0.232,2.5,0.46,2.15,1.3,20.8
COc1ccc(CNC(C)c2ccc3[nH]c(=O)[nH]c3c2)cc1 (stereo unspecified),0.617,-5.41,-4.65,13.3,1.23,-6.81,0.36,22.4,1.48,1.24,-9.21
CCn1cnnc1CNC(=O)N(C)Cc1ccc2c(c1)OCCO2,-0.341,-16.2,-15.5,-4.03,0.66,-14.8,14.6,2.89,9.36,25.9,-8.11
COc1ccc(CN2CCC3(CC(=O)N(c4cncnc4)C3)C2)cc1 (stereo unspecified),-1.48,16.2,5.08,-9.74,-3.81,-7.33,12.9,5.2,1.08,7.69,-3.32
CN(Cc1ccsc1)C(=O)c1cccc(S(=O)(=O)NC(C)(C)C)c1,-1.82,23.4,-6.77,-1.29,3,-3.56,12,18.1,6.8,12.2,-7.59

# — ChEMBL document CHEMBL3988442, “University of Dundee, Small-Polar-MMV Screening Library” (2021)
